Measurements: PubChem BioAssay (NCI)
“And” between values parts separate entries of the source, which are not always exact repeats. Identical values can stand only once. About 83,000 compounds went through this panel and 20% of them were active in at least one assay; those are over-represented in the sample as a whole.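 Cell lines were cultured in 96-well plates, exposed to a single compound concentration, and assessed for percent growth 48 hours later.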 The source made the active and inactive calls. The calls were made as follows: active = growth percent below 10; inactive = the rest.

The compounds below were run on MDA-MB-468 breast (assay: NCI-60 one-dose screen, 48 h (100 = growth as untreated, 0 = no growth, -100 = all killed)). Details: 10 µM unless noted.

| Compound | growth |
| --- | --- |
| COc1cccc(-c2nnc(COc3ccc(-c4nc5ccccc5[nH]4)cc3OC)o2)c1 | 84.6% (inactive) |
| O=C(CCCCCCN1CC(=O)N2[C@@H](c3ccccc3Br)c3[nH]c4ccccc4c3C[C@H]2C1=O)NO | 36.2% (inactive) |
| COC(=O)Nc1nc2ccc(C(=O)c3ccc(N(C)C4COC4)cc3)cc2[nH]1 | -8.89% (active) |
| COc1ccc(-c2nc(-c3cc(OC)cc(OC)c3)[nH]c2-c2ccc(OC)cc2)cc1 | 31.4% (inactive) |
| CCC1CCc2nc3sc(C(=O)Nc4cccc(F)c4)c(N)c3cc2C1 (stereo not given) | 23.4% (inactive) |
| CN(c1cc2ncc(=O)[nH]c2cc1NC(N)=NCc1ccc(Cl)cc1)C1CCCCC1 | -80.8% (active) |
| CCN1C(=O)N(CC)C2C1N=C(SC)N2/N=C/C=C/c1ccccc1OC (stereo not given) | 1.3% (active) |
| COc1cc(/C=C/C(=O)c2ccc(Cl)cc2)ccc1OS(=O)(=O)c1ccc(C)cc1 | 99.7% (inactive) |
| N=C(N)c1ccc(-c2ccc(-c3ccc(Cl)c(Cl)c3)o2)cc1 | -70.3% (active) |
| C=C1C(=O)O[C@H]2[C@H]1CC/C(Cn1cc(CNCCc3c[nH]c4ccccc34)nn1)=C\CC[C@@]1(C)O[C@@H]21 | 37.3% (inactive) |
| COc1cccc(/C=N/C(=S)NC2(C)C3CCC(C3)C2(C)C)c1O (stereo not given) | 57% (inactive) |
| CCC(C)C(N)C(=O)NNc1n[nH]c(=S)n1N (stereo not given) | 104% (inactive) |
| COc1ccc(Cl)cc1NC(N)=S | 101% (inactive) |
| COc1ccc(/C=N/NC(=O)c2c(N)nn(C)c2Nc2ccccc2)cc1 | -1.26% (active) |
| CC(C)(N)CO[C@H]1C[C@H]2CC[C@@]1(C)C2(C)C | 84% (inactive) |
| CC(=O)CC1CCCC1c1ccc2ccccc2c1 (stereo not given) | 101% (inactive) |
| O=c1[nH]c(=S)[nH]c(O)c1/C=C1\C=Nc2ccccc21 | 103% (inactive) |
| COC(=O)Nc1ccc(-c2nc(-c3cccc(OC)c3)c(-c3ccnc(Br)c3)[nH]2)cc1 | 39.1% (inactive) |
| O=C(OCc1ccc2c(Cl)cc(Cl)c(O)c2n1)N1CCN(C(=O)c2cc3ccccc3[nH]2)CC1 | 10.3% (inactive) |
| O=C(O)c1cn(C2CC2)c2cc(N3CCN(C(=O)/C=C/c4ccc(Cl)cc4)CC3)c(F)cc2c1=O | 75.5% (inactive) |

| Compound | growth |
| --- | --- |
| COc1cc2cc(Oc3ccc(NC(=O)c4cccc(C(F)(F)F)c4)cc3)c(C)nc2cc1OCCN(C)C | 81.5% (inactive) |
| COc1ccccc1NC(=O)c1ccc(/C=C/C(=O)c2nccn2C)cc1 | -40.7% (active) |
| Clc1ccc2c(Nc3ccc4oc(NCCN5CCCC5)nc4c3)ccnc2c1 | 70.6% (inactive) |
| Cc1cc(C(=O)c2ccc(Cl)cc2)ccc1O | 96.1% (inactive) |
| COc1c(B(O)O)cc(F)cc1-c1nc2ccc3[nH]ncc3c2c2c1CCCC2 | -4.35% (active) |
| COc1ccccc1/C=N/NC1=NC2C(N1)N(C)C(=O)N2C (stereo not given) | 106% (inactive) |
| OCCNc1nc(Nc2ccc(Cl)c(Cl)c2)nc2ccccc12 | -10.6% (active) |
| S=c1nc(CS)[nH]c2ccccc12 | 103% (inactive) |
| COc1ccc(C2C3=C(COC3=O)N(CCO)c3cc4c(cc32)CCC4)cc1 (stereo not given) | 7.26% (active) |
| Clc1cnc(Nc2ccc(OCCN3CCCC3)cc2)nc1NCc1ccco1 | 16.6% (inactive) |
| COc1cc(CNC(=O)/C=C/C=C/c2ccc3c(c2)OCO3)ccc1OCc1cn(-c2ccc(Cl)c(Cl)c2)nn1 | -68.1% (active) |
| C1CNC(C2=NCCN2)=N1 | -26.9% (active) |
| S=C(Sc1ccc(Cl)cc1)Sc1ccc(Cl)cc1 | -37.6% (active) |
| O=C(Nc1ccc(I)cc1)c1cccc([N+](=O)[O-])c1O | 2.17% (active) |
| CN(C)c1ccc(/C=C(\C#N)c2ccccc2)cc1 | 4.19% (active) and -2.35% (active) and 4.76% (active) |
| C=CCN(CC#N)CC=C | 101% (inactive) |
| OC(Cc1cccnc1)c1ccccc1 (stereo not given) | 111% (inactive) |
| CC(=O)Nc1ccc(S(=O)(=O)Nc2cccc(-c3nc(-c4ccc(NC(=O)c5cccnc5)cc4Cl)no3)c2)cc1 | 18.4% (inactive) |
| CCNC(=O)Nc1ccc(-c2nc3c(c(N4CCOC[C@@H]4C)n2)CCN(C2COC2)C3)cc1 | 13.5% (inactive) and -25.6% (active) |
| O=C(C[P+](c1ccccc1)(c1ccccc1)c1ccccc1)C[P+](c1ccccc1)(c1ccccc1)c1ccccc1 | -33.8% (active) |
